Compound activity as filed in PubChem BioAssay.
JMJD2A Tudor inh = inhibitors of human JMJD2A Tudor domain; AlphaScreen JMJD2A-Tudor / H3K4me3 peptide binding; O75164; 390,000 tested, 4.4% active; AID 504339; Potency, µM (series often up to 114 µM), for the others: at the highest dose activity change, negative = inhibition, usual class: inhibitors; further: potency means the concentration at half of the fitted maximal effect; on the % scale 0 is the no-effect control and ±100 the full control effect; nearly all actives have a fitted effect of over 50% in size
Six1-Eya2 blk = blocks human Six1 binding to Eya2 | Q15475+O00167 | AlphaScreen GST-Six1/His-Eya2 binding, biochemical; hits give low values | activity change, % (test concentration not listed) | 360,000 tested, 0.56% active; in the data active means activity change below about -65%; inconclusive means mostly about -30% to -63%; further: on the % scale 0 is the no-effect control and ±100 the full control effect
Target sequence (O00167 whole entry, looked up): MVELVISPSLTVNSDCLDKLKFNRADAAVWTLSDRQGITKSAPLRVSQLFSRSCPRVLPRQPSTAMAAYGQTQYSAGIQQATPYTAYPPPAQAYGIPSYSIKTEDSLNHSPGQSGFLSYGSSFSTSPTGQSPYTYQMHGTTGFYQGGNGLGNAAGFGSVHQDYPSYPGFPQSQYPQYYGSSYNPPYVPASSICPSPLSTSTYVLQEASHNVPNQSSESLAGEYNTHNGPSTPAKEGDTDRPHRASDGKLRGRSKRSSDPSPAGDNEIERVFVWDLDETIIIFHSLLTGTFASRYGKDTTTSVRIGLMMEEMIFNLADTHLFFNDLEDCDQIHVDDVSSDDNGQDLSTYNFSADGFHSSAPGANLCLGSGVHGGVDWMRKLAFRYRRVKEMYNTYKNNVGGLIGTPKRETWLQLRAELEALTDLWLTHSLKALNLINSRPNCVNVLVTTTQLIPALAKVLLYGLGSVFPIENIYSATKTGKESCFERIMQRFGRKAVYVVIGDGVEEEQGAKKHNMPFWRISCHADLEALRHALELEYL
Target sequence (Q15475 whole entry, looked up): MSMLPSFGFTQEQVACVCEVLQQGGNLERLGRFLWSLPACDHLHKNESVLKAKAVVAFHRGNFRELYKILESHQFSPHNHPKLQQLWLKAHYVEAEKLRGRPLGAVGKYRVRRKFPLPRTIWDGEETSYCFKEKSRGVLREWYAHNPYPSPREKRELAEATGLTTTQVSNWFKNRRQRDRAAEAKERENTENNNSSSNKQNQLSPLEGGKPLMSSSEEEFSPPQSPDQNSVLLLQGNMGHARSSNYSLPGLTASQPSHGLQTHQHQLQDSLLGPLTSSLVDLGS
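AlphaScreen with GST-Six1 and His-Eya2 (5X mix: 250 nM and 500 nM), glutathione donor and nickel acceptor beads; buffer 50 mM Tris pH 8.0, 300 mM NaCl, 1 mM TCEP; 1 h at 37 C in the dark.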
G9a inh = blocks human histone lysine methyltransferase G9a. Q96KQ7. G9a H3K9 monomethylation, AlphaScreen, 2 h. Potency, µM (highest dose often 102 µM), inactives show at the top dose activity, negative = inhibition, hits mostly inhibitors. 350,000 tested, 8.8% active; further: potency means the concentration at half of the fitted maximal effect; on the % scale 0 is the no-effect control and ±100 the full control effect; nearly all actives have a fitted effect of over 75% in size
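G9a (20 nM) preincubated 15 min RT with compounds, then 500 nM biotinylated H3K9 peptide and 20 uM SAM added; 2 h RT reaction. Monomethyl-H3K9 product detected by AlphaScreen with anti-H3K9me1 antibody, streptavidin donor and anti-rabbit IgG acceptor beads.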
HP1b chromo inh = blocks HP1-beta chromodomain binding to methylated histone tails; Potency, µM (highest dose often 114 µM), for the others: at the highest dose activity change, negative = inhibition, actives largely listed as inhibitors; 390,000 tested, 0.56% active; AlphaScreen HP1-beta / biotin-H3K9me3 peptide binding; P83916; further: potency means the concentration at half of the fitted maximal effect; nearly all actives have a fitted effect of over 70% in size
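AlphaScreen: HP1-beta (50 nM) preformed 30 min with biotin-H3(1-18)K9me3 peptide (50 nM) in PBS pH 7.4, 0.01% Tween-20. Compound added for 30 min at RT, then streptavidin donor/nickel chelate acceptor beads (10 ug/mL) for 30 min.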
CtBP-E1A inh = inhibitors of CtBP/E1A interaction | AlphaScreen GST-E1A/His-CtBP binding, 1536-well; hits give low values | 340,000 tested, 0.49% active | activity change, % (test concentration not listed); in the data active means activity change below about -65%; inconclusive means mostly about -30% to -63%; further: on the % scale 0 is the no-effect control and ±100 the full control effect
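AlphaScreen with 125 nM GST-E1A and 125 nM His-CtBP (5X stocks) in Tris pH 8.0, 300 mM NaCl, BSA, Tween 20, TCEP. Compounds preincubated 2 h at 37 deg C, then glutathione donor/nickel acceptor beads added for 1 h at 37 deg C in dark.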
BAZ2B block = blocks human BAZ2B | Q9UIF8 | AlphaScreen BAZ2B-H3K14Ac peptide displacement | Potency, µM (series often up to 114 µM), for inactives: at the highest dose activity change, negative = inhibition, usual class: inhibitors | 360,000 tested, 4.4% active | AID 504333; further: potency means the concentration at half of the fitted maximal effect; on the % scale 0 is the no-effect control and ±100 the full control effect; nearly all actives have a fitted effect of over 60% in size
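Inhibition is scored as reduced AlphaScreen emission. The BAZ2B/b-H3(5-23)K14Ac complex (50 nM each) in PBS pH 7.4, 0.01% Tween-20 meets compound (up to 110 uM) for 30 min at RT before bead addition.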
The depositor's hits bear a star; ? = inconclusive; nt = no result given; ! = a repeat was not active; [ ] = dose if it differs, or a comment. In the library only some 10% were active in any assay of this set; here they are far more common. Unless noted, the call rests on the fitted dose curve; in most records, active means well fitted inhibition curve with a large enough effect; inconclusive means small, poorly fitted or top-dose-only effect; inactive means no such curve, though single readings can be large or run the other way.

SMILES | JMJD2A Tudor inh | Six1-Eya2 blk | G9a inh | HP1b chromo inh | CtBP-E1A inh | BAZ2B block
CN(CC(=O)N1CCN(Cc2ccccc2)CC1)S(=O)(=O)c1ccc(F)cc1 | -13% | 3 | nt | 19% | 5 | 6%
Cc1cccc(N/N=C/c2ccc(O)c(O)c2O)c1 | 45µM* | -2 | 1.1µM* | ? | -5 | 50µM*
COc1ccc(OC)c(C(=O)c2ccc([N+](=O)[O-])cc2)c1 | 89µM* | ? | nt | -29%[57 µM] | ? | nt
Nc1nc2nc(SCC(=O)N3CCCc4ccccc43)[nH]c2c(=O)[nH]1 | nt | nt | 79µM* | nt | nt | -7%
Cc1c(C(=O)Nc2ccc(S(=O)(=O)N(C)C3CCN(C)CC3)cc2)oc2c(Cl)cccc12 | ? | -10 | ? | 4% | -2 | -5%
CCN(CC)CCNC(=O)c1ccc2c(c1NCCO)C(=O)c1ccccc1C2=O | ? | ? | 40µM* | ? | nt | 40µM*
CCc1nc2ccc(C(=O)NCCc3ccc(SC)cc3)cc2nc1CC | -17% | nt | 0%[59 µM] | -3% | nt | -2%
O=C(Nc1ccc2[nH]ccc2c1)c1ccccc1 | -24% | 1 | ? | -1% | -2 | -20%
CCOC(=O)c1[nH]cnc1C(=O)Nc1cccc(OC)c1 | ? | ? | 28µM*! | 29% | -10 | ?
NC(=O)C1CCN(c2nc(-c3ccccc3-c3ccccc3)cs2)CC1 | 45µM* | nt | -1%[12.7 µM] | -15% | nt | ?
Cc1ccc(C)c(CN2C(=O)CSc3ccc(C(=O)NCc4ccc(F)cc4)cc32)c1 | 4% | nt | 9%[59 µM] | 25% | nt | 1%
O=C(c1cccc(Cl)c1)N1CCN(C2CCCCC2)CC1 | 7.9µM* | -9 | nt | ? | nt | ?
CC(C)(C)C1=NN=C2c3ccccc3C(=O)C21 (centres undefined) | -26% | -4 | 13% | 24% | nt | 3%
CCC1=C(OC(=O)N(CC)CC)N2C(=O)OC(=NCCc3c[nH]c4ccccc34)[C@]2(C)[C@H]2C1=CC[C@H]1C(=O)N(C)C(=O)[C@H]12 | -31% | 0 | -7%[12.7 µM] | 11% | -1 | -13%
NS(=O)(=O)c1ccc(O)c(NC(=O)c2ccc([N+](=O)[O-])o2)c1 | 50µM* | 0 | ? | 45µM* | -7 | -16%
O=C(c1ccccc1)c1ccc(OCC(O)CNCc2ccc(F)cc2)cc1 (centres undefined) | 5µM* | 0 | 5µM* | -10% | 0 | 35µM*
COc1ccc(CCNC(=O)c2nc(-c3ccc(Cl)cc3)n3c2CCCCC3)c(OC)c1 | 18µM* | nt | 13µM* | -23% | nt | 18µM*
O=C(Nc1ccc2[nH]c(=S)sc2c1)Nc1ccccc1F | -21% | ? | 45µM* | 25% | nt | ?
O=C(/C=C/Nc1ccc(F)cc1Br)c1ccccc1 | -21% | 5 | -5% | 23% | 11 | -3%
COc1cc(NC(C)C(=O)N2CC(C)OC(C)C2)cc(OC)c1 (centres undefined) | 3.2µM* | -7 | ? | 16µM* | -1 | 40µM*
CC(=O)c1ccc(-c2ccc(C(=O)NC3CC(C)(C)NC(C)(C)C3)o2)cc1 | -22% | -18 | 40µM* | 17% | -8 | -4%
CC(C)(C)c1ccc(C(=O)NC(=S)Nc2sc3c(c2C#N)CCC3)cc1 | ? | -9 | ? | ? | -6 | -9%
CCn1c(O)c(/C=C2\C=Nc3ccccc32)sc1=Nc1ccc(C)cc1 | -25% | -4 | 8% | 10% | 6 | 2%[57.1 µM]
CCOc1ccc(NC(=O)C2CC(=O)N(c3ccccc3F)C2)cc1 (centres undefined) | -5% | 4 | 12% | 99% | -22 | 4%
CCOC(=O)c1sc(SCC(=O)Nc2ccc(N(C)C)cc2)nc1N | ? | -20 | 11µM* | ? | -21 | 45µM*
SMILES | JMJD2A Tudor inh | Six1-Eya2 blk | G9a inh | HP1b chromo inh | CtBP-E1A inh | BAZ2B block
Cc1ccc(C(=O)N/C(=C\c2ccco2)C(=O)NCCCn2ccnc2)cc1C | 18µM* | -81* | -40%[59 µM] | 25% | 7 | 7.9µM*
COc1cc(/C=N/NC(=O)C(C)Nc2n[nH]c(=O)[nH]c2=O)cc(OC)c1O (centres undefined) | -15% | 0 | 35µM* | -14% | 1 | -6%
N#Cc1c(NC(=O)c2ccc(Cn3cc(Br)cn3)o2)sc2c1CCCCC2 | -31% | -4 | 13% | 23% | 9 | 11%[57.1 µM]
O=C(O)c1ccc(NC(=S)NC(=O)c2cccnc2)cc1 | -2% | 5 | 79µM* | -16% | 6 | -5%
O=C(Nc1ccc2c(c1)OCO2)NC1(C(F)(F)F)Oc2ccccc2O1 | -34% | -10 | 6.3µM* | 19% | 0 | -22%
C#CCOCCOCCOCCNc1nc(N2CCN(C(=O)C([C@@H](C)O)n3cc([C@@H](N)CCCCN)nn3)CC2)nc(N2CCN(C(=O)[C@H](CC(N)=O)n3cc(C(N)[C@@H](C)CC)nn3)CC2)n1 (some centres undefined) | ? | -8 | nt | 32% | -7 | nt
Cc1cc(C)n2nc(SCC(=O)NC3CCCCC3)nc2n1 | 23% | 5 | 45µM* | 53% | nt | -1%
CCOC(=O)[C@]12CCC=C1N(Cc1ccc3c(c1)OCO3)C(=O)[C@H](CC(=O)NCC1CCCCC1)C2 | nt | 2 | nt | nt | 0 | nt
COc1cc(NC(=O)c2cccc(Cl)c2Cl)ccc1NC(=O)c1cc2ccccc2o1 | -17% | nt | 4%[59 µM] | 38% | nt | -29%
CCn1cc(Cl)c(C(=O)Nc2ccc(OC)c(OC)c2)n1 | -11% | 0 | 20%[59 µM] | 31% | -4 | -34%
CC(O)CNCCCOc1ccc(Cl)cc1C(C)(C)C (centres undefined) | 0.89µM* | -1 | nt | ? | -3 | ?
Cc1cc(Cl)c(OCCCCN2CCOCC2)c(Br)c1 | 3.5µM* | 4 | ? | ? | -6 | 50µM*
CC(C)(C)c1ccc(C(=O)NCC(c2cccs2)S(=O)(=O)c2ccc(F)cc2)cc1 (centres undefined) | -22% | nt | -1%[59 µM] | 33% | nt | -11%
Cc1ccccc1-c1nc(CS(=O)(=O)CC(=O)NCc2ccc3c(c2)OCO3)c(C)o1 | -16% | 0 | 50µM* | 43% | -5 | -9%
NNc1nc2c(F)cc(F)cc2s1 | 79µM* | -17 | ? | -59% | 4 | 50µM*
O=C(/C=C\c1ccccc1)Nc1ccc(NC(=O)c2ccco2)cc1 | 10µM* | 1 | -7% | ? | 9 | -9%
C#CCOCCOCCOCCNc1nc(N2CCN(C(=O)[C@H](CCCN=C(N)N)n3cc(C(N)[C@@H](C)CC)nn3)CC2)nc(N2CCN(C(=O)[C@H](CCC(=O)O)n3cc([C@@H](N)[C@H](C)CC)nn3)CC2)n1 (some centres undefined) | ? | -3 | nt | 8% | -2 | nt
CCN(CC(=O)Nc1ccccc1OC)C(=O)COc1ccc2ccccc2c1 | -20% | -7 | -21% | 7% | -2 | -4%
